outcome, potentiation and activation data for 16 molecules are collected here from PubChem BioAssay.

Molecules are shown by their SMILES. For some of these results: Potency and affinity values are given separately. Calls of active or inactive are those of the source.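 The calls were made as follows, unless noted: active = calcium signal ratio cut to more than 3 SD under the fully stimulated control mean yet still positive, in both repeats and the primary screen; inactive = the rest.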

Assay [1] concerns TRPC4 beta (transient receptor potential cation channel C4), mouse. Description: activators of mouse TRPC4 channel, confirmation, cell-based, Fluo4 calcium, HEK293 TRPC4beta/mu-opioid, duplicates, 10 µM (AID 2426;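 active = fluorescence ratio normalized to control raised more than 50% in primary screen plus both repeat runs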;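 as to activation: percent rise of integrated ratio over buffer wells lacking compound which define 0%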). Particulars: Fluo4 calcium fluorescence, at 10 µM; active compounds read high.
Assay [2] concerns transient receptor potential cation channel C4 beta (TRPC4), mouse. The assay is described as follows: activators of mouse TRPC4 channel, confirmation, cell-based, second round, Fluo4, HEK293 TRPC4beta/mu-opioid, 1 µM (AID 2461;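 active = primary screen active and over 50% activation in each of two duplicate runs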). Particulars: Fluo4 calcium fluorescence, at 1 µM; active compounds read high.
Assay [3] deals with TRPC4 (transient receptor potential cation channel C4 beta), mouse. The assay is described as follows: positive allosteric modulators of mouse TRPC4, confirmation, cell-based, second round, Fluo-4, HEK293 TRPC4beta/mu-opioid, 1 µM (AID 2554;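 active = primary screen hit whose fluorescence ratio, in both repeats, exceeds the weak agonist control mean by 3 SD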). Conditions: DAMGO EC20, Fluo-4 calcium flux, at 1 µM; active compounds read high. Background: A change in cytosolic calcium serves as a functional read-out for many receptors and channels.

Assay [4] concerns TRPC4 beta (transient receptor potential cation channel C4), mouse. Description: positive allosteric modulators of mouse TRPC4, confirmation, cell-based, Fluo-4, HEK293 TRPC4beta/mu-opioid (AID 2555;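 active = primary screen hit whose calcium fluorescence ratio, in both repeats, exceeds the weak agonist control mean by 3 SD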). Particulars: DAMGO EC20, Fluo-4 calcium flux, at 10 µM; active compounds read high.
For assay [5], the target named is Short transient receptor potential channel 4 (Mus musculus) (UniProt Q9QUQ5). The assay is described as follows: inhibitors of mouse TRPC4 channel, confirmation, cell-based, Fluo4, HEK293 TRPC4beta/mu-opioid (AID 2636;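 active = calcium signal cut by more than 3 SD below the full-agonist control yet still positive, in both repeats and the earlier primary screen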). Particulars: DAMGO, Fluo4 calcium flux, at 10 µM; active compounds read high.
Short transient receptor potential channel 4 (Mus musculus), sequence (Q9QUQ5 whole entry, looked up): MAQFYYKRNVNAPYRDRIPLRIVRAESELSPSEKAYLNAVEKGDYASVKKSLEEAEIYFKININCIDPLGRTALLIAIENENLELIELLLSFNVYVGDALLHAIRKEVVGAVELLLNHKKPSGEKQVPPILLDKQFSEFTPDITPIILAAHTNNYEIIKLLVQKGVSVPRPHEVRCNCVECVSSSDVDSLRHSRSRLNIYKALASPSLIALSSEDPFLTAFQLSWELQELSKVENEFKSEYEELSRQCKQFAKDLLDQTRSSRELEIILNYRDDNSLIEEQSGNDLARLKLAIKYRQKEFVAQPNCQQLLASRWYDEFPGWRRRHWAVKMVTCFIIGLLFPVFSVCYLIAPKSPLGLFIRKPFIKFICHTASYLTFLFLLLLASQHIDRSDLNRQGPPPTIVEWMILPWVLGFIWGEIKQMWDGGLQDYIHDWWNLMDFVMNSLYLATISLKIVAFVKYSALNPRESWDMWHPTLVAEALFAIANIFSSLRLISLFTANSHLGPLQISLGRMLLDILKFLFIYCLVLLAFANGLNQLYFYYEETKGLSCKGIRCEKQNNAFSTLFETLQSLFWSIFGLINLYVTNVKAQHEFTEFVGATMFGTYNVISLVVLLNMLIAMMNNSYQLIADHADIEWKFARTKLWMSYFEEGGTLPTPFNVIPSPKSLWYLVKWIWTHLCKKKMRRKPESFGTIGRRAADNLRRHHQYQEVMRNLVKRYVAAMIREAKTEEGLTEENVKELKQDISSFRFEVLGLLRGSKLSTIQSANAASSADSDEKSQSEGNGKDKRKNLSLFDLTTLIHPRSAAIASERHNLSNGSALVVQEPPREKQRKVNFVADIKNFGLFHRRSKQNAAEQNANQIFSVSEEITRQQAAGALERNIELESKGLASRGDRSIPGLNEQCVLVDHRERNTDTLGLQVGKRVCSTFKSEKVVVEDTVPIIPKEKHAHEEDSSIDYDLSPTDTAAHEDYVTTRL
For assay [6] the target is unchanged. The assay is described as follows: inhibitors of mouse TRPC4 channel, confirmation, cell-based, second round, Fluo4, HEK293 TRPC4beta/mu-opioid, 1 µM (AID 2637). Conditions: Fluo4 calcium flux, DAMGO, at 1 µM; active compounds read high.
Assay [7] shares this target. Description: mouse TRPC4 channel activators, dose response, cell-based, HEK293 TRPC4/mu-opioid, Fluo-4 calcium (AID 434937;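 active = primary screen activator hit with a dose response curve and TRPC4 channel activation at any tested dose; inactive = no activation, no dose response, or not a primary hit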).
The target is the same in assay [8]. The assay is described as follows: mouse TRPC4 channel inhibitors, dose response, cell-based, HEK293 TRPC4/mu-opioid, Fluo-4 calcium (AID 434942;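 active = primary screen inhibitor hit that blocks the TRPC4 channel at some tested dose, yielding a dose curve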).
For assay [9], the target named is Short transient receptor potential channel 6 (Mus musculus) (UniProt Q61143). Description: inhibition of mouse TRPC6 channel, confirmation, selectivity assay for TRPC4 inhibitor project, cell-based, HEK293, membrane potential dye, duplicate (AID 434948;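 active = active in primary screen and both duplicates, each dropping signal beyond three positive-control SD with fluorescence still positive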). Particulars: HEK293 TRPC6, membrane potential dye fluorescence, at 10 µM, stimulated with maximal-effect acetylcholine; active compounds read high.
Short transient receptor potential channel 6 (Mus musculus), sequence (Q61143 whole entry, looked up): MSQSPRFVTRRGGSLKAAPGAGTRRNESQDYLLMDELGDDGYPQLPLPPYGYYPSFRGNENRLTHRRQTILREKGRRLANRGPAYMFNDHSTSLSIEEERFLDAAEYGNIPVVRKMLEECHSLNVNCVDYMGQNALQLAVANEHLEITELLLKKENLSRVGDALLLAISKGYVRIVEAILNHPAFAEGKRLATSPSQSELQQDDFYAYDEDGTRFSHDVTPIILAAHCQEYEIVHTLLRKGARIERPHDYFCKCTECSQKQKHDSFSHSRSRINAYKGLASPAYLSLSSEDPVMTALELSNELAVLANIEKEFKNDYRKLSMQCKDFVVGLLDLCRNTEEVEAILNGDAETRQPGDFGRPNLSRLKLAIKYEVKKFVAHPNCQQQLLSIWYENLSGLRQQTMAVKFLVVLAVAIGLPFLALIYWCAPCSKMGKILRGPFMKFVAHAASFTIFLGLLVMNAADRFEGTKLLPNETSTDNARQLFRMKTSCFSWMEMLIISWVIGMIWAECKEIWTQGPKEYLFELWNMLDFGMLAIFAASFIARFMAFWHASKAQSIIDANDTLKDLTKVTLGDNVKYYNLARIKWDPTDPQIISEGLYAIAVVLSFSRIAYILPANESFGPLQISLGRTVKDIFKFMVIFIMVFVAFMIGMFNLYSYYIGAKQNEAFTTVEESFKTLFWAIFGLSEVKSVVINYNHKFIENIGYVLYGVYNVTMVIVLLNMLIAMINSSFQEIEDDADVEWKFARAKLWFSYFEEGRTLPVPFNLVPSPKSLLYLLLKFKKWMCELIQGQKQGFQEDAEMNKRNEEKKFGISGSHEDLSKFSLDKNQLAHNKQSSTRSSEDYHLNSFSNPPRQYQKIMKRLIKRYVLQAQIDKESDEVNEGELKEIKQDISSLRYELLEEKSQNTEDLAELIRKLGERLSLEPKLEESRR

Assay [10] has the same target. Description: activation of mouse TRPC6 channel, confirmation, selectivity assay for TRPC4 activator project, cell-based, HEK293, membrane potential dye, duplicate (AID 434950;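 active = membrane potential signal rise above negative control mean plus 3 SD in both duplicates, also active in the earlier TRPC4 screen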;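 as to activation: 0% = buffer only wells and 100% = acetylcholine maximal-effect wells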). Particulars: HEK293 TRPC6, membrane potential fluorescence, at 10 µM; active compounds read high.
Assay [11] has the same target. Description: TRPC6 potentiation by TRPC4 potentiator hits, confirmation, selectivity assay for TRPC4 potentiator project, HEK293 cells, membrane potential dye, duplicate (AID 434952;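 active = compound raising the membrane signal above positive-control mean plus 3 SD in both repeats, and a primary screen hit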). Particulars: HEK293 TRPC6, membrane potential dye fluorescence, at 10 µM, maximal acetylcholine added after compound; active compounds read high.
Assay [12] deals with Short transient receptor potential channel 4 (Mus musculus) (UniProt Q9QUQ5). The assay is described as follows: calcium flux activators in TRPC4/5HT1a cells, counter-screen for TRPC4 activator project, cell-based, second counter screen, HEK293 TRPC4/5HT1a, Fluo-4 (AID 434977;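 active = calcium signal rise above buffer-control mean plus 5 SD in both duplicates, and also a hit in the primary screen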;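 as to activation: plate controls were assay buffer for no effect and maximal serotonin response for full effect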). Conditions: Fluo-4 calcium flux, at 10 µM; active compounds read high.
Assay [13] in a line: calcium flux inhibitors in TRPC4/5HT1a cells, confirmation, counter-screen for TRPC4 inhibitor project, cell-based, second counter screen, HEK293 TRPC4/5HT1a, Fluo-4 (AID 434978;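 active = primary screen active whose calcium signal fell more than 3 SD beyond the full-serotonin control mean in both duplicate plates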;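 also: serotonin given first at submaximal then at maximal dose after compound preincubation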). Particulars: Fluo-4 calcium flux, at 10 µM, serotonin added to trigger calcium flux; active compounds read high.
The test system of assay [14] is TRPC4 (mouse), co-expressed with 5HT1a in HEK293. Description: calcium flux potentiators in TRPC4/5HT1a cells, confirmation, counter-screen for TRPC4 potentiator project, cell-based, second counter screen, HEK293 TRPC4/5HT1a, Fluo-4 (AID 434979;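 active = signal rise over 3 SD above mean of control wells given weak agonist, in both repeats and first screen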). Particulars: Fluo-4 calcium flux, at 10 µM, serotonin added at its EC20 dose; active compounds read high.
Assay [15] in a line: calcium flux activation in mu-opioid HEK293 cells, confirmation, counter-screen for TRPC4 activator project, cell-based, HEK293 mu-opioid receptor line (AID 449723;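 active = hit in primary screen, with calcium signal over 5 SD above buffer well mean in both duplicates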;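 also: counter screen cells carry the mu-opioid receptor alone and lack TRPC4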). Conditions: Fluo-4 calcium fluorescence, at 10 µM; active compounds read high.
Assay [16] in a line: calcium flux enhancement in mu-opioid HEK293 cells, confirmation, counter-screen for TRPC4 allosteric potentiator project, cell-based, HEK293 mu-opioid receptor line (AID 449724;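 active = calcium signal rise more than 3 SD above the low-dose agonist control mean, in both duplicate plates and the primary screen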). Conditions: Fluo-4 calcium flux, at 10 µM, compound added before EC20 DAMGO stimulus; active compounds read high.
Assay [17] concerns the target Short transient receptor potential channel 4 (Mus musculus) (UniProt Q9QUQ5). The assay is described as follows: TRPC4 positive allosteric modulators, dose response, cell-based, HEK293 TRPC4/mu-opioid, Fluo-4 calcium, EC20 DAMGO (AID 434941;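 active = earlier screen potentiator hit that boosts the TRPC4 ion channel at some dose, with a dose response; inactive = no potentiation, no dose response, or not a prior hit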;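 also: calcium entry triggered by an EC20 dose of DAMGO at the co-expressed mu-opioid receptor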).

As for `O=[N+]([O-])c1ccc(/C=N/Nc2nc(N3CCCCC3)nc(N3CCCCC3)n2)o1`, the outcome in assay [1], in [2], in assay [3], in [5], in assay [6] and in assay [7] was inactive. The outcome in assay [8], in assay [9], in assay [10], in assay [11], in [12] and in assay [13] was inactive. Besides, the outcome in [15] and in assay [16] was inactive. In addition, the potentiation in assay [4] is 21% (active); in assay [14] it was 59.2% (active).

For the molecule `CCSC1=N/C(=C\c2ccc(OC)cc2)C(=O)N1`, the outcome in [1], in assay [2], in assay [3], in [4], in assay [5] and in assay [6] was inactive. Moreover, the outcome in assay [7], in assay [8], in assay [9], in [10], in assay [11] and in assay [12] was inactive. Also, the outcome in assay [13], in [14], in assay [15] and in assay [16] was inactive.

`c1ccc(-c2nc(N3CCNCC3)nc3ccccc23)cc1`: the result in [1], in assay [2], in [4], in [5], in assay [6] and in [7] was inactive. The outcome in assay [8], in assay [9], in assay [10], in assay [11], in [12] and in assay [13] was inactive. Also, the result in [14], in [15] and in assay [16] was inactive. The potentiation in [3] is 19% (active).

For `Cc1cccc(Cc2c(C)nc3c(C(=O)NCc4ccco4)cnn3c2C)c1`, the result in assay [1], in [2], in [3], in [4], in [5] and in assay [6] was inactive. The outcome in assay [7], in assay [8], in assay [9], in assay [10], in assay [11] and in [12] was inactive. For the same molecule, the result in assay [13], in assay [15] and in [16] was inactive. The potentiation in assay [14] was 58.9% (active).

As to `CC1CCN(c2nc(Cl)nc(Nc3ccc([N+](=O)[O-])cc3)n2)CC1`, the result in assay [1], in assay [2], in assay [3], in [5], in assay [6] and in assay [7] was inactive. The outcome in assay [8], in [9], in assay [10], in [11], in assay [12] and in assay [13] was inactive. The result in assay [15] and in assay [16] was inactive. For the same molecule, the potentiation in assay [4] was 15% (active); in [14], 66% (active).

With `O=C1C(Cl)=C(Nc2cccc(O)c2)C(=O)N1Cc1ccccc1`, the outcome in assay [1], in assay [2], in assay [3], in assay [5], in assay [6] and in assay [7] was inactive. Further, the outcome in [8], in [9], in assay [10], in assay [11], in assay [12] and in [13] was inactive. In addition, the outcome in assay [15] and in [16] was inactive. Besides, the potentiation in [4] was 38% (active); in assay [14], 20.8% (active).

Consider `O=C(CC1C(=O)NCCN1Cc1ccccc1C(F)(F)F)NCCc1ccccn1` (stereo unspecified), for which the activation in assay [1] is 106% (active); in assay [12], 26.7% (active). For the same molecule, the outcome in assay [2], in assay [3], in assay [4], in [5], in [6] and in assay [17] was inactive. Further, the outcome in [8], in [9], in assay [10], in assay [11], in [13] and in assay [14] was inactive. The result in [15] and in assay [16] was inactive.

On to `Cc1cc(-c2ccc(C)c(S(=O)(=O)N3CCN(c4ccccn4)CC3)c2)on1`, for which the result in assay [1], in [2], in assay [3], in assay [5], in [6] and in assay [7] was inactive. Besides, the result in [8], in assay [9], in [10], in [11], in assay [12] and in [13] was inactive. Also, the result in assay [15] and in assay [16] was inactive. Moreover, the potentiation was 18% (active) in assay [4] and 16.4% (active) in [14].

As to `Cc1cc(OCCn2ccnc2)cc(C)c1Cl`, the activation in [1] was 146% (active); in assay [10] it was 42% (active); in [12] it was 34.8% (active). The result in assay [2], in assay [3], in [4], in [5], in assay [6] and in [17] was inactive. Further, the result in assay [8], in assay [9], in assay [11], in assay [13], in assay [14] and in assay [15] was inactive. In addition, the result in assay [16] was inactive.

In the case of `COC(=O)[C@@]12CCCCN1[C@H](c1ccc(-c3cccc(Cl)c3)c(OC)c1)[C@H]1C(=O)N(C)C(=O)[C@H]12`, the result in assay [1], in assay [2], in assay [3], in [5], in assay [6] and in assay [7] was inactive. Also, the result in [8], in assay [9], in [10], in assay [11], in assay [12] and in [13] was inactive. For the same molecule, the result in assay [15] and in assay [16] was inactive. Moreover, the potentiation was 27% (active) in [4] and 52.4% (active) in assay [14].

Turning to `O=C(O)c1ccc(-c2ccc(/C=N/Nc3ccc([N+](=O)[O-])cc3)o2)cc1`, the activation in assay [1] is 120% (active); in assay [10], 442% (active); in [12], 111% (active); in assay [15] it was 106% (active). For the same molecule, the result in [2], in assay [3], in [5], in [6], in [17] and in [8] was inactive. The outcome in [9], in [11], in [13], in [14] and in assay [16] was inactive. Besides, the potentiation in assay [4] was 11% (active).

Take `CCCCN(CC)CCCNC(=O)c1csc2c1CCCCC2`: the activation was 211% (active) in assay [1], 66.5% (active) in assay [10] and 78.6% (active) in assay [12]. Besides, the outcome in [2], in [3], in [4], in [5], in [6] and in [17] was inactive. Besides, the outcome in assay [8], in assay [9], in assay [11], in [13], in [14] and in assay [15] was inactive. Moreover, the result in [16] was inactive.

For the molecule `CN(C)CCOc1cc(Cl)cc(Cl)c1`, the result in assay [1], in assay [2], in assay [3], in assay [4], in assay [5] and in assay [6] was inactive. For the same molecule, the outcome in [7], in [8], in assay [9], in assay [10], in assay [11] and in assay [12] was inactive. The result in assay [13], in assay [15] and in assay [16] was inactive. Also, the potentiation in [14] was 10.7% (active).

As to `CN(C)CCNc1ccc(Cl)cc1[N+](=O)[O-]`, the result in [1], in assay [2], in [3], in [4], in [5] and in [6] was inactive. Further, the outcome in assay [7], in assay [8], in assay [9], in [10], in [11] and in [12] was inactive. For the same molecule, the outcome in assay [13], in assay [15] and in assay [16] was inactive. Also, the potentiation in [14] was 8.91% (active).

On to `Cc1ccc(S(=O)(=O)N2CCC(N3CCN(C)CC3)CC2)cc1Cl`, for which the result in assay [1], in assay [2], in [5], in assay [6], in assay [7] and in [8] was inactive. The molecule was called inactive in assay [9], in assay [10], in assay [11], in assay [12], in assay [13] and in assay [15]. In assay [16], the result was inactive. Further, the potentiation in assay [3] was 12% (active); in [4], 20% (active); in [14] it was 34.5% (active).

For `CN(C)c1ccc(/C=C/C(=O)c2c(O)c3ccccc3oc2=O)cc1`, the activation was 221% (active) in [1], 934% (active) in [10], 113% (active) in assay [12] and 121% (active) in assay [15]. The outcome in [2], in assay [3], in [4], in assay [5], in assay [6] and in [17] was inactive. The outcome in assay [8], in assay [9], in [11], in assay [13], in assay [14] and in [16] was inactive.
